Source: PubChem BioAssay (National Center for Advancing Translational Sciences (NCATS))
BAZ2B block – inhibitors of human BAZ2B bromodomain | Q9UIF8 | AlphaScreen BAZ2B-H3K14Ac peptide displacement | Potency, µM (highest dose often 114 µM), for the others: top-dose activity change, negative = inhibition, usual class: inhibitors | actives 4.4% (n = 360,000) | AID 504333; note: potency is the fitted concentration of half-maximal effect; % is set by controls: 0 for no effect and ±100 for the full control effect; nearly all actives have a fitted effect of over 60% in size
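Complex of BAZ2B and biotin-H3K14Ac (50 nM apiece) forms over 30 min at RT, then faces library compounds up to 110 uM for another 30 min; AlphaScreen beads added, 20 min dark incubation, luminescence read.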
HP1b binding inh – inhibitors of HP1-beta chromodomain binding to methylated histone tails; P83916; AlphaScreen HP1-beta / biotin-H3K9me3 peptide binding; Potency, µM (highest dose often 114 µM), without a hit: at the highest dose activity change, negative = inhibition, usual class: inhibitors; actives 0.56% (n = 390,000); AID 540317; note: potency is the fitted concentration of half-maximal effect; nearly all actives have a fitted effect of over 70% in size
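AlphaScreen: HP1-beta (50 nM) preformed 30 min with biotin-H3(1-18)K9me3 peptide (50 nM) in PBS pH 7.4, 0.01% Tween-20. Compound added for 30 min at RT, then streptavidin donor/nickel chelate acceptor beads (10 ug/mL) for 30 min.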
PI5P4K alpha inh – blocks human PI5P4K alpha kinase activity; P48426; PI5P4Kalpha enzyme, ADP-Glo luminescence, 60 min; stronger effect = lower value; max response, %; actives 1.2% (n = 330,000); AID 652105; active = max response of -50% or lower; inconclusive = between -30% and -50%; inactive = -30% or higher; note: value at the top dose of about 77 µM; % is set by controls: 0 for no effect and ±100 for the full control effect
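PI5P4Kalpha ADP-Glo assay; 5 microM ATP final; 60 min RT reaction; HEPES pH 7.4/EGTA/CHAPS, 5% DMSO; controls lacking substrate or enzyme; luminescent end-point.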
JMJD2A Tudor – inhibitors of human JMJD2A Tudor domain; O75164; AlphaScreen JMJD2A-Tudor / H3K4me3 peptide binding; Potency, µM (titrated, usually from 114 µM), for inactives: top-dose activity change, negative = inhibition, hits mostly inhibitors; actives 4.4% (n = 390,000); note: potency is the fitted concentration of half-maximal effect; % is set by controls: 0 for no effect and ±100 for the full control effect; nearly all actives have a fitted effect of over 50% in size
G9a inh – blocks human histone lysine methyltransferase G9a; G9a H3K9 monomethylation, AlphaScreen, 2 h; Potency, µM (titrated, usually from 102 µM), without a hit: at the top dose activity, negative = inhibition, hits mostly inhibitors; actives 8.8% (n = 350,000); AID 504332; note: potency is the fitted concentration of half-maximal effect; % is set by controls: 0 for no effect and ±100 for the full control effect; nearly all actives have a fitted effect of over 75% in size
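AlphaScreen detection with an anti-monomethyl H3K9 antibody quantified product after a 2 h room-temperature reaction containing 500 nM biotinylated H3K9 peptide, 20 µM SAM and 20 nM enzyme, which had been preincubated 15 min with compound.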
PLK1 PBD block – PLK1 (human) polo-box domain binding inhibition | Plk1 PBD binding of FITC phosphopeptide, fluorescence polarization | Potency, µM, for inactives: max response, negative = inhibition, actives largely listed as inhibitors | actives 2.8% (n = 360,000) | AID 720504; note: potency is the fitted concentration of half-maximal effect; series mostly up to about 57 µM; % is set by controls: 0 for no effect and ±100 for the full control effect; nearly all actives have a fitted effect of over 65% in size
An asterisk follows results filed as active; ? = inconclusive; · = not tested or not shown; [ ] = another dose, or the depositor's remark. Hits are enriched below; roughly 12% of the tested compounds scored in any of these assays. Unless noted, calls come from the whole dose curve; as a rule, active = well fitted curve in the direction sought with a large enough effect; inconclusive = small, poorly fitted or top-dose-only effect, or another doubt; inactive = no such curve, though single readings can be large; an effect the other way counts as inactive or inconclusive.

SMILES	BAZ2B block	HP1b binding inh	PI5P4K alpha inh	JMJD2A Tudor	G9a inh	PLK1 PBD block
Cc1ccc(NC(=O)c2nc[nH]c2C(=O)N(C)CCO)cc1	·	·	-3	·	·	-10%
Clc1ccccc1-c1nn2c(COc3ccccc3)nnc2s1	20%	-16%	·	-3%	?	?
CC(C)=NNC(=O)CN1C(=O)NC2NC(=O)NC21 (stereo not drawn)	5%	16%	-1	-6%	79µM*	-4%
COCCNC(=O)CSc1nc(-c2cc(OC)c(OC)c(OC)c2)[nH]c1-c1ccc(Cl)cc1	?	-24%	·	?	-25%[59 µM]	·
O=C(Cc1cccs1)NNC(=S)NCc1ccco1	-3%	25%	-2	-17%	50µM*	-9%
Cc1cc(C)c2nc(N3CCC(C(=O)N4CCN(C(=O)c5ccco5)CC4)CC3)sc2c1	?	-16%	-2	?	?	-9%
COc1ccc(-n2c(CN3CCN(c4ccccc4OC)CC3)nc3ccc([N+](=O)[O-])cc3c2=O)c(OC)c1	?	5%	-1	?	45µM*	-5%
COc1cccc(CNC(=O)CSC(=S)N2CCCC2)c1	0%	3%	-2	-11%	-45%	-29%
O=C(NC1CCN(Cc2ccccc2)CC1)c1ccc(CS(=O)c2ccccc2Cl)o1 (stereo not drawn)	·	·	-4	·	·	2%
O=C(O)Cn1c(CCS(=O)(=O)c2ccc(Br)cc2)nc2ccccc21	-18%	-3%	-6	-16%	45µM*	?
COc1ccc(-n2c(COc3cccc(C)c3)nnc2SCC(=O)O)cc1	2%	32%	-12	-16%	-4%	1%
CCOc1cc(-c2ccc(OC(=O)c3ccc(C)cc3)c(OC)c2)cc(=O)c2c(C)oc(C)c12	40µM*	5%	·	?	?	·
CNS(=O)(=O)c1cn(CC(=O)NCc2ccc(N(C)C)cc2)cc1S(=O)(=O)NC	-4%	18%	-3	-9%	-51%	5%
CC(C)(CNC(=O)C1CCN(S(=O)(=O)c2cc([N+](=O)[O-])ccc2Cl)CC1)N1CCOCC1	5%	17%	1	-15%	?	-7%
Cn1cc(Cl)c(C(=O)NNC(=S)NCc2ccco2)n1	9%	-5%	-9	-25%	40µM*	27µM*
COc1cccc(S(=O)(=O)Nc2ccc3sc(C)nc3c2)c1	-8%	26%	6	79µM*	22µM*	-28%
Cc1ccc(S(=O)(=O)N2CCN(C(=O)CC(C)C)CC2)cc1	1%	27%	-1	-2%	3%	1%
Cc1ccc2onc(CC(=O)Nc3cc(F)ccc3F)c2c1	2%	46%	·	4%	?	·
O=C1Cc2ccccc2C(=O)N1CCc1ccccc1	4%	35%	-8	-22%	32µM*	-22%
NC(=O)CSc1nnc(COc2ccccc2)n1CCc1ccccc1	-4%	7%	·	-15%	10%[59 µM]	-4%
O=C(O)c1cc(N/N=C2/CC(c3ccccc3)Oc3ccccc32)ccc1Cl (stereo not drawn)	-38%	-5%	-22	?	11µM*	?
O=C(Nc1ccc(NC(=O)c2ccccc2Br)cc1)c1ccccc1	8%	55%	-6	-15%	·	-5%
O=C(NC(=S)NNC(=O)c1ccco1)c1ccc(Br)cc1	-3%[57.1 µM]	6%	?	2%	22µM*	-27%
Cc1oc(C)c2c(=O)cc(-c3ccc4c(c3)OCO4)cc(OC(=O)c3cccc(Br)c3)c12	-29%	6%	·	-33%	?	·
CC(C)CC(=O)NC1CC(=O)N(c2ccc3c(c2)OCCO3)C1 (stereo not drawn)	-8%	-22%	·	100µM*	-2%[59 µM]	·
Cc1ccc(NC(=O)CCC(=O)c2ccc(Cl)s2)nc1	56µM*	17%	?	-30%	23%[12.7 µM]	-18%
NC(=O)c1ccc(SCC(=O)OCC(=O)NC2CCCCCCC2)c([N+](=O)[O-])c1	-23%	?	?	?	?	24µM*
O=C(NCCCN1CCc2ccccc2C1)C1CCN(S(=O)(=O)N2CCCC2)CC1	50µM*	16%	·	-25%	27%[0.501 µM]	-5%
Oc1cccc(NC(=S)Nc2ccccc2)c1	-8%	31%	1	-15%	50µM*	-8%
